This is one part of a sample in which hits are shown more often than they occur.
FBPA Giardia inh – inhibitors of Giardia lamblia fructose-1,6-bisphosphate aldolase; purified Giardia FBPA; Potency, µM (top dose mostly 59.6 µM), actives largely listed as inhibitors; 290,000 tested, 0.71% active; AID 2451; further: nearly all actives have a fitted effect of over 55% in size
Target sequence (A8B2U2 whole entry, looked up): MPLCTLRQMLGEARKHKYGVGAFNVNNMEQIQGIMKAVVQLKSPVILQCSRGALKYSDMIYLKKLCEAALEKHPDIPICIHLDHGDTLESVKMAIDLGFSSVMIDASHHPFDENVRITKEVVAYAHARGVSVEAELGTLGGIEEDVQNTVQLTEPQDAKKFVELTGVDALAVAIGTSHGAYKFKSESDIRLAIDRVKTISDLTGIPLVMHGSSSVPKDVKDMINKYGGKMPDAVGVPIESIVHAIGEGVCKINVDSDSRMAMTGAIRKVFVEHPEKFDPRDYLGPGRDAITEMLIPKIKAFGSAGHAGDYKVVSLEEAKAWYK
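40 nM FBPA preincubated 10 min at RT with compound (up to 57.5 uM final), then substrate plus GAPDH/TPI/NAD/arsenate coupling and diaphorase/resazurin added. Fluorescence read after 20 min at RT, 525/598 nm.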
Tb PYK inh – inhibitors of Trypanosoma brucei pyruvate kinase; Potency, µM (titrated, usually from 76.8 µM), usual class: inhibitors; Q57TT1; TbPYK enzyme, Kinase-Glo Plus ATP luminescence, 45 min; 410,000 tested, 0.12% active; AID 624173; further: nearly all actives have a fitted effect of over 50% in size
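Luminescent Kinase-Glo Plus end-point after 45 min room-temperature reaction of T. brucei pyruvate kinase started with 130 uM ADP (final). Buffer TEA 50 mM pH 7.2 with KCl, MgCl2, BSA, Tween-20; titration-based qHTS with fitted concentration-effect curves.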
LmPK inh – blocks Leishmania mexicana pyruvate kinase activity; purified LmPK, Kinase-Glo ATP luminescence, 1 h; 290,000 tested, 0.37% active; Q27686; Potency, µM (doses to about 57.5 µM), most hits filed as inhibitors
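qHTS format; LmPK 0.1 nM; substrates PEP 0.5 mM and ADP 0.1 mM. One-hour room-temperature incubation, then coupled luciferase luminescence; 0.5 nM enzyme wells mark activation.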
Sm TGR inh – S. mansoni TGR enzyme inhibition; Potency, µM (doses to about 114 µM), actives largely listed as inhibitors; AID 485364; 360,000 tested, 3% active; Q962Y6; purified TGR, DTNB reduction, TNB absorbance 405 nm; further: nearly all actives have a fitted effect of over 60% in size
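First, TGR (20 nM dispensed) and NADPH were mixed with compound. Second, a 15 min room-temperature incubation followed. Third, further NADPH and then DTNB were added to start the reaction. Finally, TNB absorbance was monitored kinetically.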
Shiga toxin inh – Shiga toxin inhibition | 290,000 tested, 9.2% active | AID 2315 | inhibition, % at 38.7 µM | Vero cells, Shiga toxin protein synthesis inhibition reporter; in the data active means inhibition mostly above about 28%, no sharp cut-off; inactive means mostly below about 43%
Cycloheximide cs – affects cycloheximide protein synthesis inhibition readout, counter-screen; max response, %; cell reporter, cycloheximide protein synthesis inhibition counterscreen; 300,000 tested, 12% active; in the data active means max response mostly above about 13%, no sharp cut-off; inactive means mostly below about 14%; further: read at 38.3 µM for the half of the compounds with a filed dose
A number is an active result; i = inactive; ? = inconclusive; nt = no result shown; [ ] = dose if it differs, or a comment. Unless noted, the call rests on the fitted dose curve; in most records, active means well fitted curve in the direction sought with a large enough effect; inconclusive means small, poorly fitted or top-dose-only effect, or another doubt; inactive means no such curve, though single readings can be large; an effect the other way counts as inactive or inconclusive.

SMILES	FBPA Giardia inh	Tb PYK inh	LmPK inh	Sm TGR inh	Shiga toxin inh	Cycloheximide cs
Cc1ccc(-c2n[nH]c(Cc3ccccc3)n2)cc1	nt	i	i	i	74.5	48.6
CCN(CC)S(=O)(=O)c1ccc(-c2ccc(S(=O)(=O)N(CC)CC)cc2)cc1	i	i	i	i	i	i
CC1CC(C)CN(C(=S)SCc2nc(N)nc(Nc3ccccc3)n2)C1 (centres undefined)	i	i	i	i	i	i
COc1cccc(NC(=O)CCc2nc(-c3ccc(C(C)(C)C)cc3)no2)c1	nt	i	nt	i	nt	nt
FC(F)(F)c1ccccc1-c1nccc(NCc2ccccc2)n1	i	nt	nt	nt	nt	nt
Cc1c(C(=O)Nc2nc(-c3ccc(F)cc3)ns2)oc2ccc(Br)cc12	nt	i	nt	i	nt	nt
CN(C)/C=C/C(=O)c1cccc(Cl)c1	i	i	i	i	i	17
O=C(NCCCCc1ccccc1)c1ccccc1	i	i	i	i	i	15.5
Cc1c(NC(=O)CN(c2ccc(F)cc2)S(=O)(=O)c2ccccc2)c(=O)n(-c2ccccc2)n1C	nt	i	i	10µM	i	i
O=C(N/N=C/c1ccccn1)c1ccncc1	i	i	i	i	97	52
COc1ccc(-n2c(=O)c(-c3ccccc3)nc3cncnc32)cc1	i	nt	nt	nt	nt	nt
CN(C)S(=O)(=O)c1ccc(C(=O)Nc2ccc3c(c2)CCC3)cc1	i	i	i	i	33.4	29.3
COc1ccc(C(C)C)cc1S(=O)(=O)Nc1cccnc1	nt	i	nt	nt	nt	nt
C/C(=N/NC(=O)CCc1ccccc1)c1ccc2c(c1)OCO2	i	i	i	i	i	i
Cc1ccc(-n2c(=O)c3ccccc3n(CC(=O)Nc3cccc(C(F)(F)F)c3)c2=O)cc1	nt	i	nt	i	nt	nt
COc1ccc(C(=O)CCC(=O)Nc2cc(Cl)c(O)c(Cl)c2)cc1	i	i	i	35.5µM	i	i
CC(Sc1nnc(NC2CC2)s1)C(=O)Nc1ccc(N2CCOCC2)cc1 (centres undefined)	nt	i	nt	i	nt	nt
COc1ccc(C(=O)/C=C2/C(=O)Nc3ccccc32)cc1	i	i	i	i	58	21
CCc1ccccc1N1C(=O)CC(N2CCc3ccccc32)C1=O (centres undefined)	i	i	i	nt	i	i
CCNc1ccc(C(=O)OCC(=O)Nc2cc(C)on2)cc1[N+](=O)[O-]	nt	i	nt	i	nt	nt
CC(=O)Nc1cccc(-c2cn3ccccc3n2)c1	i	i	i	nt	i	i
O=C(CCN1CCc2ccccc21)c1ccc2c(c1)OCCO2	i	i	i	?	i	26
COc1ccc(S(=O)(=O)N(C)C)cc1NC(=O)CSC(C)C(=O)Nc1cc(C)on1 (centres undefined)	nt	i	nt	i	nt	nt
CCOC(=O)CSc1nc(N)c(C#N)c(-c2cccs2)c1C#N	i	i	i	i	i	i
c1ccc2c(c1)ncn2CCCOc1ccc2c(c1)CCC2	i	i	i	i	98	19
SMILES	FBPA Giardia inh	Tb PYK inh	LmPK inh	Sm TGR inh	Shiga toxin inh	Cycloheximide cs
O=S(=O)(c1ccc(Cl)cc1)c1nc(-c2cccs2)oc1N1CCCCC1	nt	i	nt	i	nt	nt
COCCNC(=O)c1cc(-c2cccs2)on1	i	i	i	i	101	34
COCC(=O)N1CCC[C@@]2(CCN(Cc3ccccc3)C2)C1	i	i	nt	nt	nt	nt
O=C(Nc1ccncc1)c1ccccc1F	i	i	i	i	i	i
Nc1nnc(SCc2c(F)cccc2Cl)s1	i	i	i	i	i	i
CCS(=O)(=O)c1nc(S(=O)(=O)c2ccc(Cl)cc2)c(N2CCOCC2)s1	nt	i	i	22µM	i	i
O=C(Nc1cccc(-c2cn3ccccc3n2)c1)c1cc2ccccc2oc1=O	i	i	i	i	71.4	59.3
CC(=O)Nc1ccc(NC(=O)CSc2nc(N)c(NC(=O)c3ccccc3F)c(=O)[nH]2)cc1	nt	i	i	89µM	i	i
COC(OC)c1ccnc(-c2ccc(OC(=O)c3ccc(F)cc3)cc2)n1	i	i	i	i	i	i
Oc1ccc(/C=C/c2cnccn2)cc1	i	i	i	i	93.6	34.3
COc1ccccc1N/C(N)=N/c1nc(CSc2nc3ccccc3s2)cc(=O)[nH]1	i	nt	i	i	48	i
O=C(CCN1CCCC1Cc1ccccc1)c1ccc2c(c1)OCCO2 (centres undefined)	i	i	i	0.32µM	i	i
O=C(Nc1nc2ccccc2s1)C1CCN(C(=O)c2ccco2)CC1	i	i	i	i	i	i
CCCc1cc(C(=O)Nc2cccnc2Cl)no1	i	i	i	i	59	55
Cc1cnc(CNC(=O)c2ccc3nc([C@@H]4O[C@H](CO)[C@H](O)[C@H](O)[C@H]4O)[nH]c3c2)cn1	nt	i	nt	nt	nt	nt
Cc1ccc(C(=O)N(C)c2nnc(-c3ccncc3)s2)cc1	i	i	i	nt	58.4	14.9
O=C(O)c1ccc(/C=C2\SC(=S)N(Nc3ccccc3)C2=O)cc1	i	i	?	3.16µM	79.8	23.6
Cc1nnc(SCc2c(Cl)cccc2Cl)s1	i	i	i	i	60	32
Cn1c(Cl)c(/C=N/OC(=O)c2cccc(Cl)c2)c2ccccc21	i	i	i	i	i	i
COc1ccc(C2CC2C(=O)c2ccccn2)cc1 (centres undefined)	i	i	i	i	i	41
CN(C(=O)COC(=O)c1ccc2c(c1)OCO2)C1CCCCC1	nt	i	nt	nt	nt	nt
O=C(CSc1ccc2nnc(-c3ccc(Cl)cc3)n2n1)N1CCCc2ccccc21	i	i	i	i	i	17
Cc1ccc(S(=O)(=O)Cn2nnnc2C(C(C)C)N2CCSCC2)cc1 (centres undefined)	i	i	i	?	i	i
CCC(CC)C(=O)N(C)c1c(C)nc2c(OCc3ccc(OC(F)F)cc3)cccn12	nt	i	nt	nt	nt	nt
CCOC(=O)c1c(NC(=O)c2cc(OCC)c(OCC)c(OCC)c2)sc2c1CCCCC2	nt	i	nt	i	nt	nt
Cc1c(NC(=O)c2ccco2)cccc1-c1nc2cccnc2s1	i	i	i	20µM	i	15.6
CC1=C(O)C(=O)C=C2C1=CC=C1C2(C)CCC2(C)C3CC(C)(C(=O)O)CCC3(C)CCC12C (centres undefined)	nt	35µM	nt	nt	nt	nt
CSc1ccc(C2c3[nH]c4ccccc4c3CCN2C(=O)c2ccnn2C)cc1 (centres undefined)	i	i	i	i	72.0	35.4
COc1cc(CN2CCCCC2)ccc1OCc1ccccc1	?	i	i	i	56.0	32.0
CCc1nn(CC(=O)NC(C)CCc2ccccc2)c(=O)c2cc3c(OC)cccc3n12 (centres undefined)	nt	i	nt	i	nt	nt

Compound activity deposited in PubChem BioAssay by National Center for Advancing Translational Sciences (NCATS).
